Measurements: PubChem BioAssay

Experiments:
[1] = target: Tumor necrosis factor receptor superfamily member 10B (Homo sapiens) (UniProt O14763); experiment: viability loss of caspase-8 NB7 cells with TRAIL – with/without TRAIL, luminescence panel, confirmation (AID 651596); conditions: NB7 neuroblastoma + caspase-8, TRAIL sensitization, NB7 Caspase-8, with TRAIL, mean of runs, at 10 µM, stronger effect = higher value
[2] = as above; conditions: NB7 neuroblastoma + caspase-8, without TRAIL, NB7 Caspase-8, without TRAIL, mean of runs, at 10 µM
[3] = target: Tumor necrosis factor receptor superfamily member 10B (Homo sapiens) (UniProt O14763); experiment: compound enhancement of TRAIL-induced cell killing – NB7 cells plus caspase-8, luminescence, panel, dose response (AID 652002); conditions: NB7 neuroblastoma +caspase-8, TRAIL sensitization, luminescence viability, NB7+Caspase-8, with TRAIL, run 1; at 12.5 µM (top of the series)
[4] = target: Tumor necrosis factor receptor superfamily member 10B (Homo sapiens) (UniProt O14763); experiment: as above; conditions: NB7 neuroblastoma +caspase-8, TRAIL sensitization, luminescence viability, NB7+Caspase-8, with TRAIL, run 2; at 12.5 µM (top of the series)
[5] = as above; conditions: NB7 neuroblastoma +caspase-8, no TRAIL, compound-alone cytotoxicity counter-screen, luminescence viability, NB7+Caspase-8, run 1; at 12.5 µM (top of the series)
[6] = as above; conditions: NB7 neuroblastoma +caspase-8, no TRAIL, compound-alone cytotoxicity counter-screen, luminescence viability, NB7+Caspase-8, run 2; at 12.5 µM (top of the series)

Tumor necrosis factor receptor superfamily member 10B (Homo sapiens), sequence (O14763 whole entry, looked up): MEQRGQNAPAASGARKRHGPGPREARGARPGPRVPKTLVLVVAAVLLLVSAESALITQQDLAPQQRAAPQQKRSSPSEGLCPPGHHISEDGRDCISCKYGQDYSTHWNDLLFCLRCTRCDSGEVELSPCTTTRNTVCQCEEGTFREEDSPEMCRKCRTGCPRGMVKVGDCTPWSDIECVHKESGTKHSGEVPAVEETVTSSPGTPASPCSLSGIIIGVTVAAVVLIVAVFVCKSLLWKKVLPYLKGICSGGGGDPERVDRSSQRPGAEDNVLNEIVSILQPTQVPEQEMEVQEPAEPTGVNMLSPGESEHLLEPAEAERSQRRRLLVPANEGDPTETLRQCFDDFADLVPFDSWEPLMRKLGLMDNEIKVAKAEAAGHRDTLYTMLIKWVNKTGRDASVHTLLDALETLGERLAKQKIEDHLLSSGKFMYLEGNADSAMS

CCOc1ccc(-c2c(C)n(-c3ccc(OCC)cc3)c3[n+]2CCCCC3)cc1
activity [1]: 61%
activity [2]: 63%

CC(=O)OC1C(=O)OCC23CCC4(C)OC4C2OC2CC(OC(=O)C=CC=CC(=O)OCCC1C)C3(C)C21CO1 (stereo not drawn)
activity [1]: 89.6%
activity [2]: 92.9%

CCCOC(=O)c1ccc(-[n+]2c(-c3ccccc3)cc(-c3ccccc3)cc2-c2ccccc2)cc1
activity [1]: 74.7%
activity [2]: 68.3%

COc1ccc2nc(-c3ccc(CN4CCC(n5c(=O)[nH]c6ccccc65)CC4)cc3)c(-c3ccccc3)nc2c1
activity [1]: 39.8%
activity [2]: 24.9%

CC(C)N(C(=O)CCl)c1ccccc1
activity [1]: 98%
activity [2]: 98.3%

CCOC(=O)[C@]12Cc3cc(Cl)ccc3[C@H]1N(C(C)C)C(=O)c1ccccc12
activity [1]: 79.3%
activity [2]: 85.9%

CCOC(=O)[C@]12Cc3ccc(C)cc3[C@H]1N(C1CCCCC1)C(=O)c1cc(OC)ccc12
activity [1]: 97.5%
activity [2]: 98%

CN(C)C(=O)Oc1ccc(OCc2nc3ccccc3[nH]2)cc1
activity [1]: 75.7%
activity [2]: 78.1%

CC12CCC(O)CC1CCC1C2CCC2(C)C(C3=CC(=O)OC3)C(O)CC12O (stereo not drawn)
activity [1]: 80.4%
activity [2]: 53.5%

O=c1[nH]c2ccccc2n1C1CCN(C(c2cc3ccccc3o2)c2nnnn2Cc2ccccc2)CC1 (stereo not drawn)
activity [1]: 73.2%
activity [2]: 75.7%

Nc1ncnc2c1ccn2[C@@H]1O[C@H](CO)[C@@H](O)[C@H]1O
activity [1]: 97.7%
activity [2]: 97.9%

Oc1ccc(-[n+]2c(-c3ccccc3)cc(-c3ccccc3)cc2-c2ccccc2)cc1
activity [1]: 90.3%
activity [2]: 59.6%

CNC(=O)Oc1ccc(-c2cn3cc(Cl)ccc3n2)cc1
activity [1]: 85.8%
activity [2]: 84.1%

COC(=O)[C@@H]1[C@@H](C(=O)OC)C2(c3ccccc3-c3ccccc32)N(c2ccc(Cl)cc2)N1C#N
activity [1]: 96.8%
activity [2]: 99.2%

Cc1nc2cc(C(F)(F)F)ccc2n1C1CCN(Cc2nnnn2Cc2ccc3c(c2)OCO3)CC1
activity [1]: 53%
activity [2]: 54.3%

CNC(=O)O/N=C(\N)Cc1csc2ccc(Cl)cc12
activity [1]: 87.3%
activity [2]: 91.2%

CCOC(=O)[C@]12Cc3cc(Cl)ccc3[C@H]1N(CC(=O)OC)C(=O)c1ccccc12
activity [1]: 40.5%
activity [2]: 64%

CC1CC(C)CC(C)C(O)C(C#N)=CC=CCC(C2CCCC2C(=O)O)OC(=O)CC(O)C(C)C1 (stereo not drawn)
activity [1]: 94%
activity [2]: 98.7%

CC(C)(O)/C=C/C(=O)C(C)(O)C1C(O)CC2(C)C3CC=C4C(C=C(O)C(=O)C4(C)C)C3(C)C(=O)CC12C (stereo not drawn)
activity [1]: 46.5%
activity [2]: 81.1%

CCOC(=O)[C@]12Cc3cc(C)ccc3[C@H]1N(C1CCCCC1)C(=O)c1ccccc12
activity [1]: 95.3%
activity [2]: 96.5%

CCOC(=O)[C@]12Cc3cc4ccccc4cc3[C@H]1N(Cc1ccccc1)C(=O)c1ccccc12
activity [1]: 52.8%
activity [2]: 54.6%
activity, % sensitization [3]: 18.4%
activity, % sensitization [4]: 31.7%
activity, % sensitization [5]: 6.91%
activity, % sensitization [6]: 3.45%

COc1ccc(-[n+]2c(-c3ccccc3)cc(-c3ccc(C)cc3)cc2-c2ccccc2)cc1
activity [1]: 74.3%
activity [2]: 64.8%

CCOC(=O)[C@]12Cc3cc(OC)ccc3[C@H]1N(C1CCCCC1)C(=O)c1ccccc12
activity [1]: 91.9%
activity [2]: 94.1%

O=c1[nH]c2ccccc2n1C1CCN(C(CCc2ccccc2)c2nnnn2Cc2ccccc2)CC1 (stereo not drawn)
activity [1]: 95.3%
activity [2]: 92.7%

C[C@H]1O[C@@H](OC2CC[C@]3(C=O)[C@H]4CC[C@]5(C)[C@@H](C6=CC(=O)OC6)CC[C@]5(O)[C@@H]4CC[C@]3(O)C2)CC2OC(C)(C)OC21 (stereo partly drawn)
activity [1]: 85.6%
activity [2]: 92.4%

COc1ccc(-n2nnnc2C(c2cc3ccccc3o2)N2CCC(n3c(=O)[nH]c4ccccc43)CC2)cc1 (stereo not drawn)
activity [1]: 69.4%
activity [2]: 62.5%

CCCC1(CCC)C(=O)NC(=NCc2ccccc2)NC1=O
activity [1]: 51.6%
activity [2]: 20.8%
activity, % sensitization [3]: -11.1%
activity, % sensitization [4]: 5.29%
activity, % sensitization [5]: -4.21%
activity, % sensitization [6]: -22.9%

CCOC(=O)[C@]12Cc3cc4ccccc4cc3[C@H]1N(Cc1ccccc1)C(=O)c1cc(OC)ccc12
activity [1]: 46.5%
activity [2]: 53.2%
activity, % sensitization [3]: 23.8%
activity, % sensitization [4]: 23.6%
activity, % sensitization [5]: 7.37%
activity, % sensitization [6]: 2.99%

Cc1ccccc1-[n+]1c(-c2ccccc2)cc(-c2ccccc2)cc1-c1ccccc1
activity [1]: 75.7%
activity [2]: 64.1%

CC1OC(OC2C=C3CCC4C(CCC5(C)C(c6ccc(=O)oc6)CCC45O)C3(C)CC2)C(O)C(OC2OC(CO)C(O)C(O)C2O)C1O (stereo not drawn)
activity [1]: 83.1%
activity [2]: 91.9%

C[C@]12CC[C@H]3C(CCC4(O)CC(O)CC[C@]34C=O)C1=CC[C@H]2c1ccc(=O)oc1 (stereo partly drawn)
activity [1]: 70.2%
activity [2]: 55.2%

CC1CCC(C(C)C)C(OC(=O)Cn2c(COc3ccccc3)[n+](C)c3ccccc32)C1 (stereo not drawn)
activity [1]: 66.9%
activity [2]: 57.7%

CC1=CC2OC3CC4OC(=O)C=CC=CC(C(C)O)OCC(O)C5(C)OC5C(=O)OCC2(CC1O)C4(C)C31CO1 (stereo not drawn)
activity [1]: 93%
activity [2]: 98.3%
